FLuc counter: firefly luciferase modulation, counter-screen for miR-21 project | P08659 | purified FLuc, Km substrates, luminescence inhibition | Potency, µM (top dose mostly 57.5 µM), without a hit: at the highest dose activity change, negative = inhibition, actives largely listed as inhibitors | hit rate 6.9% among 360,000 | AID 588342;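 also: plate controls were vehicle for no effect and reference inhibitor for full effect; nearly all actives have a fitted effect of over 55% in size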
Target sequence (P08659 whole entry, looked up): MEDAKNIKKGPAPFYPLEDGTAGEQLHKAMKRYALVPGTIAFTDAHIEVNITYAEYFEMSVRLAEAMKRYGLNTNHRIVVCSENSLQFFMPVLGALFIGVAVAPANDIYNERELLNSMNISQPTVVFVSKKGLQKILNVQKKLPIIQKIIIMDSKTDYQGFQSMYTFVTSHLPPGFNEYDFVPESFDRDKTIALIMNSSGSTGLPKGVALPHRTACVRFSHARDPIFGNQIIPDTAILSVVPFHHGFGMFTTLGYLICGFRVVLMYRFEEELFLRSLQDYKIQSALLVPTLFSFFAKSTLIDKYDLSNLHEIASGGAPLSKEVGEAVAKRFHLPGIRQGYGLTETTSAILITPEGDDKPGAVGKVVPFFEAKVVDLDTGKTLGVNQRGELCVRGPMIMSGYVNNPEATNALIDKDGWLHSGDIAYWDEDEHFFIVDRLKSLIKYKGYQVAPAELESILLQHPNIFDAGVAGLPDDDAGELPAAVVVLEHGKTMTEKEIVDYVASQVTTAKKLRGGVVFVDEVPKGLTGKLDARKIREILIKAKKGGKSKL
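Purified P. pyralis luciferase (10nM final) with 10uM D-luciferin and 10uM ATP (Km levels) in 50mM Tris acetate pH 7.5, 10mM Mg acetate, 0.01% Tween-20, 0.05% BSA; qHTS 6-point titration, ~60 µM downward; luminescence read.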
ELG1 genotoxic: induces genotoxicity in HEK293T cells with luciferase-tagged ELG1; HEK293T ELG1-luciferase reporter, luminescence, 16 h; Potency, µM (series often up to 46 µM), inactives show at the highest dose activity change, positive = activation, usual class: activators; hit rate 1.3% among 330,000; AID 504466; also: % of control where 0% means no effect; nearly all actives have a fitted effect of over 60% in size
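Reporter readout depends on ELG1 protein level, which increases with genetic stress. After 16 hr compound exposure at 37 °C, luciferase activity was quantified using ONE-Glo.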
Rab9 promoter act: activators of Rab9 promoter; hit rate 2.8% among 320,000; Potency, µM (titrated, usually from 9.22 µM), for inactives: at the highest dose activation, negative = inhibition, hits mostly activators; Huh7 Rab9 promoter-luciferase reporter, luminescence, 24 h; also: % of control where 0% means no effect; nearly all actives have a fitted effect of over 60% in size
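Steps: seed 1500 Huh7 Rab9-luc cells per well, rest 2 h at 37 °C; add compound in DMSO; incubate 24 h; add luciferase reagent, 10 min ambient; read luminescence.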
NPC1 prom act: NPC1 promoter activation | hit rate 2.4% among 320,000 | Potency, µM (doses to about 9.22 µM), for the others: at the highest dose activation, usual class: activators | AID 485313 | Huh7 NPC1 promoter luciferase reporter, 24 h; also: % of control where 0% means no effect; nearly all actives have a fitted effect of over 60% in size
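Luminescence from an NPC1 promoter-driven luciferase reporter in stably transfected Huh7 cells was measured after 24 h compound treatment at 37 °C, followed by 10 min ambient incubation with luciferase detection reagent.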
SMN2 splice enh: enhancers of SMN2 splice variant expression; HEK293 SMN2-luciferase splicing reporter, luminescence, 30-36 h; Potency, µM (highest dose often 46.1 µM), without a hit: at the highest dose activity change, positive = activation, usual class: activators; hit rate 2.8% among 210,000; also: % of control where 0% means no effect; nearly all actives have a fitted effect of over 55% in size
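HEK293 cells carry an SMN2 […]–luciferase reporter in which exon 7 inclusion puts luciferase in frame. Cells were plated 10-12 h before compound addition, then incubated 30-36 h at 37C. ONE-Glo luminescence was read; sodium butyrate at 4.5 mM final served as control.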
An asterisk follows results filed as active; ? = inconclusive; nt = not tested or not shown; [ ] = another dose, or the depositor's remark. A selection: hits, their analogues and other compounds. The true share with any hit is near 7.5%. Calls follow the shape of the dose curve; as a rule, active = well fitted curve in the direction sought with a large enough effect; inconclusive = small, poorly fitted or top-dose-only effect, or another doubt; inactive = no such curve, though single readings can be large; an effect the other way counts as inactive or inconclusive. Potency is read from the fitted curve at half-maximal effect.

SMILES	FLuc counter	ELG1 genotoxic	Rab9 promoter act	NPC1 prom act	SMN2 splice enh
CCOC(=O)C1CCCN(C(=O)c2cc3ncc(Br)cn3n2)C1 (configuration not stated)	2.0%	-2.9%	6.2%	3.2%	21.5%
O=C(C1CCC(=O)N(C2CCCC2)C1)N1CCN(Cc2cccc(Cl)c2)CC1 (configuration not stated)	2.4%	-1.9%	-3.4%	-2.9%	nt
CSc1nc(O)c(N=Nc2ccc(F)cc2F)c(=O)[nH]1	0.849µM*	?	25.9%[1.84 µM]	?	nt
O=C(/C=C/NCC(=O)c1ccccc1)c1ccc(Br)cc1	-17.4%	3.5%	13.3%	9.1%	10.5%
Cc1ccc(Nc2ccc(NCc3ccccc3)nn2)cc1C	16.9µM*	?	20.2%	13.5%	?
O=C(COc1ccccc1)N1CCN(C(=O)c2ccc([N+](=O)[O-])cc2)CC1	9.53µM*	?	3.16µM*	3.98µM*	nt
CC(=O)Nc1ccc(S(=O)(=O)N2CCC(C(=O)Nc3nccs3)CC2)cc1	1.6%	-0.4%	-1.1%	-1.7%	nt
CCc1nc2cccnc2n1-c1ccc(CC(=O)Nc2ccccc2Cl)cc1	-9.4%	nt	nt	nt	nt
Cc1ccc(C(=O)O/N=C(\c2ccccc2)c2cccnc2)cc1	16.9µM*	2.4%	0.9%	-3.1%	-10.3%
CCOC(=O)c1sc(Nc2ccc(C)cc2C)nc1C	?	20.7%	-2.6%	-3.0%	-19.1%
Cc1ccc(-c2csc(NC(=O)c3ccno3)n2)cc1	21.3µM*	?	28.1%	25.4%	-19.8%
O=C(CN1CCOCC1)NCCNC(=O)CN1CCOCC1	-1.0%	-1.4%	-1.8%	-2.4%	12.6µM*
COc1ccc(C(=O)NCCNc2ccccc2[N+](=O)[O-])cc1	4.78µM*	11.6µM*	0.631µM*	1.58µM*	11.2µM*
COC(=O)CSC(C(=O)Nc1ccc(C)c(C)c1)c1ccccc1 (configuration not stated)	16.9µM*	6.2%	10.2%	-4.7%	8.6%
COc1cccc(Nc2nc(-c3sc(C)nc3C)cs2)c1	19µM*	14.1%	26.4%	23.9%	nt
Cc1oc(C(C)(C)C)cc1C(=O)Nc1cccc(C(=O)O)c1	12µM*	?	3.16µM*	0.708µM*	?
Cc1cn(-c2ccccc2)c(C)c1/C=N\Nc1nc(N2CCOCC2)nc(N2CCOCC2)n1	19µM*	-5.5%	8.5%	-1.8%	-0.5%
CC(=O)N1CC2(CC2)CC1c1ccccc1 (configuration not stated)	nt	nt	nt	nt	-12.6%
COc1ccccc1OCCNC(=O)c1ccc(Br)cc1	23.9µM*	?	-0.4%[1.84 µM]	?	nt
Cn1c(=N)n(CC(=O)c2ccccc2)c2ccccc21	1.2µM*	0.366µM*	1.12µM*	3.16µM*	nt
CC1CCC/C(=N\NS(=O)(=O)c2ccccc2)C1 (configuration not stated)	-1.7%	-0.2%	0.4%	-1.4%	nt
CC(=O)Nc1ccc(C(=O)c2ccccc2)cc1	-6.9%	17.4%	23.2%	0.2%	nt
Cc1sc(-n2c(C)cc(/C=C3\SC(=S)NC3=O)c2C)c(C#N)c1C	13.5µM*	1.4%	?	-0.9%	3.4%
O=S(=O)(NCC1CCCO1)c1ccc(-c2ccc(Cl)cc2)cc1 (configuration not stated)	-9.2%	3.6%	-13.6%	-9.4%	-61.6%
Cc1ccccc1NC(=O)CN1C(=O)S/C(=C\c2ccc(-c3cccc(C(=O)O)c3C)o2)C1=O	?	9.4%	0.2%[1.84 µM]	14.3%	11.2µM*
SMILES	FLuc counter	ELG1 genotoxic	Rab9 promoter act	NPC1 prom act	SMN2 splice enh
O=C(Nc1ccc(F)cc1F)c1ccc2ncsc2c1	26.9µM*	13.3%[9.26 µM]	3.98µM*	2.51µM*	nt
COc1ccccc1NC(=O)Nc1nc(CC(=O)NCc2cccnc2)cs1	?	0.1%	1.0%	-4.4%	nt
COc1ccc(NC(=O)CCC(=O)Nc2ccc3nc(N4CCOCC4)cc(C)c3c2)c(OC)c1	2.69µM*	?	2.51µM*	?	nt
CCOc1ccccc1NC(=S)Nc1ncccc1C	?	-1.3%	-0.2%	-1.1%	nt
Cc1ccc(-n2c(C)cc(C=C3C(=O)CC(C)(C)CC3=O)c2C)cc1	?	-0.5%	-3.1%	0.5%	-19.2%
O=C(OC1Cc2c(O)cc(O)cc2OC1c1cc(O)c(O)c(O)c1-c1c(C2Oc3cc(O)cc(O)c3CC2OC(=O)c2cc(O)c(O)c(O)c2)cc(O)c(O)c1O)c1cc(O)c(O)c(O)c1 (configuration not stated)	nt	nt	nt	nt	7.8%
CCc1c(C)nc(SCC(=O)Nc2ccc3c(c2)OCCO3)[nH]c1=O	?	4.2%	-6.7%	-1.0%	nt
c1ccc(-c2noc(CCC3CCCC3)n2)cc1	10.7µM*	?	?	14.0%	19.3%
CN(C)CCCN(C(=O)c1ccco1)c1nc(-c2ccc(Cl)cc2)cs1	-10.3%	0.1%	-8.4%	6.5%	nt

Assay outcomes (PubChem BioAssay)
